Each structure is given as a SMILES string. The panel holds about 83,000 compounds, 20% with a hit somewhere; the sample as a whole holds those more often.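 Note: values are percent growth. 100 is the growth of untreated cells, values between 100 and 0 indicate rising inhibition; between -100 and 0 indicates cell death.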 Unmarked numbers belong to inactive results. Activity calls are given as the source filed them. The calls were made as follows: active = growth percent below 10; inactive = the rest.

This experiment has as its system HL-60(TB) leukemia. Description: NCI-60 one-dose screen, 48 h (100 = growth as untreated, 0 = no growth, -100 = all killed). As to conditions: 10 µM unless noted.
In the case of `Clc1ccc(-n2ncc3c(NCCCN4CCOCC4)ncnc32)cc1`, the growth was 86%.

For `CCOc1c(OC)cc2c(c1O)C(=O)N[C@@H]1[C@@H](O)[C@@H](O)[C@H](O)C[C@@H]21`, the growth is 100%. As to `Nc1c(C(=O)Nc2ccnc3ccccc23)sc2nc3c(cc12)CN(Cc1ccccc1)CC3`, the growth was 32.7%. On to `O=C(Nc1cccc(C(F)(F)F)c1)Nc1ccc(OCc2nnc(-c3ccccc3)o2)c(F)c1`, for which the growth was -4.69% (active). Next, `Cc1ccc(C(C)C)c(OCc2ccc(C(=O)N/N=C/c3cccc(O)c3O)cc2)c1`: -4.57% (active); `Cc1ccc(-c2nc(C#N)c(S(=O)(=O)NCCO)o2)cc1`: -20.1% (active).

Consider `CN1CCN(Cc2ccc(NC(=O)c3cncc(C#Cc4cnc(N)c5cnccc45)c3)cc2C(F)(F)F)CC1`, for which the growth is -25% (active).

As for `Nc1nc2nnc(-c3ccccc3)c(-c3ccccc3)n2n1`, the growth is 146%. For `C/C(CCC(=O)O)=N/Nc1ccc([N+](=O)[O-])cc1`, the growth was 31.9%. Next, `COc1ccc(-c2cc(-c3ccccc3)nc(NCCNc3ccnc4cc(Cl)ccc34)n2)cc1`: -58.7% (active); `COc1ccc(OC)c(/C=C2\Oc3cc(OCCCN4CCCC4)ccc3C2=O)c1`: 87.5%; `Cc1[nH]c(C(=O)Nc2nc3ccc(NC(=O)CCN)cc3s2)c(Cl)c1Cl`: 83.8%. Turning to `Cc1cccc(N2CCN(CC(O)COc3ccc(Cl)cc3)CC2)c1` (stereo not given), the growth is 123%. Next, `O=C(CI)NC(=O)NC(=O)NCc1ccccc1`: -10.5% (active); `CCN1C(=O)N(c2ccccc2)C2NC(=S)N(/N=C/C=C/c3ccccc3)C21` (stereo not given): -26.4% (active); `O=C1CCC23OC(C(O)c4ccccc4N12)C1C(Br)=NOC13` (stereo not given): 96%.

On to `Nc1cc(O)cc2cccnc12`, for which the growth is 98.5%. Consider `CN(C)CCN(Cc1ccccc1)c1ccc2ccccc2n1`, for which the growth is 89.7%. Consider `Oc1ccc(N=Cc2ccccc2O)cc1`, for which the growth is 63.3%. Regarding `CCN(CC)CCCC(C)N/C(c1cccc(OC)c1)=c1\c(=O)[nH]n(-c2c3ccccc3nc3ccccc23)c(=O)\c1=C(/NC(C)CCCN(CC)CC)c1cccc(OC)c1` (stereo not given), the growth was -43.5% (active). Consider `C[C@H](CCC[C@H](C)OS(=O)(=O)c1ccccc1)OS(=O)(=O)c1ccccc1`, for which the growth is 119%. The result for `Nc1ncnc2c1ncn2C1(CO)OCC(O)C(O)C1O` (stereo not given) reads 95.9%; that for `O=c1c2cc(F)ccc2sc2c(NCCN3CCCC3)nc3ccccc3c12`, 91.9%. Next, `Clc1ccc(C2=Nn3c(nnc3-c3cc(Cl)cc(Cl)c3Cl)SC2)cc1`: -15% (active). The result for `CCCCCCCC/C=C\CCCCCCCCOc1ccc(CC(=O)NCC[N+](C)(C)C)cc1` reads -35.7% (active); that for `Cc1sc2ncn(CC(=O)Nc3ccc(S(N)(=O)=O)cc3)c(=O)c2c1C`, 103%.

Take `O=S(Nc1ccccc1)c1ccc(Cl)cc1` (stereo not given): the growth is 90.8%. The result for `CC(=NCc1ccccc1)c1ccc(O)cc1O` reads 102%; that for `CCOC(=O)c1c2c(n3ccc(NC(=O)OC(C)(C)C)cc13)C(=O)c1ncccc1C2=O`, -34.2% (active). The result for `CCOC(=O)NNC(=S)Nc1ccccc1` reads 106%.

Take `CCCCC[C@H]1CC=C2C(=O)C=C[C@@H]2CC=CCCCC(=O)O[C@@H](CCCCC)CC=C2C(=O)C=C[C@@H]2CC=CCCCC(=O)O[C@@H](CCCCC)CC=C2C(=O)C=C[C@@H]2CC=CCCCC(=O)O1`: the growth was -32.4% [8.75 µM] (active).

With `Cc1nn(-c2ccccc2)c(Cl)c1/C=C/C(=O)c1ccc(F)cc1`, the growth is 47.1%. The result for `c1ccc2c3c([nH]c2c1)C(c1ccc(C2NCCc4c2[nH]c2ccccc42)cc1)NCC3` (stereo not given) reads -63.2% (active); that for `CCN(C(=O)c1ccc2c3c(cccc13)C=C2)c1ccccc1`, 86.4%. The result for `N#Cc1c2ncccc2c2nnc3cc(Cl)c(Cl)cc3n12` reads 80.4%; that for `CCCCCCNC(=O)Nc1ccc2cc3ccc(NC(=O)NCCCCCC)cc3nc2c1`, -49% (active); that for `ClC(Cl)(Cl)c1nc2nccnc2[nH]1`, 103%. Next, `c1ccc(-c2nc3sc(-c4ccccc4)cn3n2)cc1`: 78.8%; `CNCc1cccc2c1OCCOCCOCCN(C)S(=O)(=O)c1ccc(cc1)-c1cnc(N)c(n1)C(=O)N2`: -37% (active); `O=C1CCc2c(sc3[nH]c(=S)n(Cc4ccc(Cl)cc4)c(=O)c23)C1`: -5.26% (active).
